Columns and labels:
Experiment in all cases: log2 ratio of Biotin-Ahx-Ub-VS probe labelling (fragment/DMSO); higher = less target engagement (more negative = stronger competition), active = hit call of the paper (q ≤ 0.05, log2 ratio ≤ -1)
Settings in all cases: compound concentration: 200 uM; treatment time: 3 h
ALG13 = target: T1, ALG13 (UniProt Q9NP73)
T1 sequence (whole entry): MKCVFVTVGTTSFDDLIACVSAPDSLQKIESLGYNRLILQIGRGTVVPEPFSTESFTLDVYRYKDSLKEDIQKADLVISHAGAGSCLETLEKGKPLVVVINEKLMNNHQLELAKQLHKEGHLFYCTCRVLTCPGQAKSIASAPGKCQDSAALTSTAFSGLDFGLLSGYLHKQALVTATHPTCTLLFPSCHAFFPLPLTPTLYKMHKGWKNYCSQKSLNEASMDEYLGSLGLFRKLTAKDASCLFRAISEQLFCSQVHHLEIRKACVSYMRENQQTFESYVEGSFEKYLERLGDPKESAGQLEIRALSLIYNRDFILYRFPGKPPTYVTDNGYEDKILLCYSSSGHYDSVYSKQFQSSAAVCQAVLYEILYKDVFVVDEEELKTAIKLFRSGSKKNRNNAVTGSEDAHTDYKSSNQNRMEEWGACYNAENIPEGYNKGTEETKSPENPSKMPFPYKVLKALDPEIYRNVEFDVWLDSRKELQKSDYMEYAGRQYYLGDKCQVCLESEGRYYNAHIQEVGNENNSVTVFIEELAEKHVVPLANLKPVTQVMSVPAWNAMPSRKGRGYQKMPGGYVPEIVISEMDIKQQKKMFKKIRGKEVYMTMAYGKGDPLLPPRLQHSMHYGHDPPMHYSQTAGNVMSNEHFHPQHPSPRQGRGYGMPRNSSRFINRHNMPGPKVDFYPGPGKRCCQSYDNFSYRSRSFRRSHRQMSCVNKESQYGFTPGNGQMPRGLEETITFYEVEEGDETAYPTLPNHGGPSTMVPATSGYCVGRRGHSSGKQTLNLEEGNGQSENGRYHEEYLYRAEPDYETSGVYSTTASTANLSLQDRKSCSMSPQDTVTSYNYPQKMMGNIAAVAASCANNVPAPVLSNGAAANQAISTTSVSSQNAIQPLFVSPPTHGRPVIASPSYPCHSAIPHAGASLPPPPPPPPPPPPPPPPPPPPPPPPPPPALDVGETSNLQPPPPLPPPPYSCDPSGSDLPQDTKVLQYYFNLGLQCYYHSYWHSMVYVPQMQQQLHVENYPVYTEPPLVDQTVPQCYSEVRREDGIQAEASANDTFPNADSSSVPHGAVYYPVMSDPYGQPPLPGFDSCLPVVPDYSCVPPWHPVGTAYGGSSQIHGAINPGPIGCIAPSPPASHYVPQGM
Summary of the method: (§1)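 HEK293T lysate (495 µg per sample, in Tris/CHAPS/IGEPAL buffer with protease inhibitors) was treated in triplicate with fragment at 200 µM or with DMSO for 3 h. It was then treated with Biotin-Ahx-Ub-VS (0.5 µM final) for 1 h. Labelled DUBs were NeutrAvidin-enriched, digested with LysC and trypsin, and run by diaPASEF LC-MS/MS. Spectronaut label-free quantities were global-median-normalised. Values are average log2 ratios fragment/DMSO by unpaired t-test, using proteins with ≥2 unique peptides.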

ATXN3 = ATXN3 (UniProt P54252)
ATXN3, sequence (P54252 whole entry): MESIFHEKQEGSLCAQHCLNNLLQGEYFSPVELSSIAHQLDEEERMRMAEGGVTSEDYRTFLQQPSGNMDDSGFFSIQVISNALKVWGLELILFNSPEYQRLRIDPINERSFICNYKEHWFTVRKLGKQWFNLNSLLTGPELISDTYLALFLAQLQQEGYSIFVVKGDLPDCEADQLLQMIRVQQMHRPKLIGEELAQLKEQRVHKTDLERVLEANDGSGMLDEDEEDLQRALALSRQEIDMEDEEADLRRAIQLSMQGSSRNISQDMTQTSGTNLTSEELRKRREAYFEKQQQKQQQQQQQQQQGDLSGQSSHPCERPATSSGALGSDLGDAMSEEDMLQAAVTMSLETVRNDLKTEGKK
Summary of the method: as §1

BAP1 = target: T2, BAP1 (UniProt Q92560)
T2 sequence (whole entry): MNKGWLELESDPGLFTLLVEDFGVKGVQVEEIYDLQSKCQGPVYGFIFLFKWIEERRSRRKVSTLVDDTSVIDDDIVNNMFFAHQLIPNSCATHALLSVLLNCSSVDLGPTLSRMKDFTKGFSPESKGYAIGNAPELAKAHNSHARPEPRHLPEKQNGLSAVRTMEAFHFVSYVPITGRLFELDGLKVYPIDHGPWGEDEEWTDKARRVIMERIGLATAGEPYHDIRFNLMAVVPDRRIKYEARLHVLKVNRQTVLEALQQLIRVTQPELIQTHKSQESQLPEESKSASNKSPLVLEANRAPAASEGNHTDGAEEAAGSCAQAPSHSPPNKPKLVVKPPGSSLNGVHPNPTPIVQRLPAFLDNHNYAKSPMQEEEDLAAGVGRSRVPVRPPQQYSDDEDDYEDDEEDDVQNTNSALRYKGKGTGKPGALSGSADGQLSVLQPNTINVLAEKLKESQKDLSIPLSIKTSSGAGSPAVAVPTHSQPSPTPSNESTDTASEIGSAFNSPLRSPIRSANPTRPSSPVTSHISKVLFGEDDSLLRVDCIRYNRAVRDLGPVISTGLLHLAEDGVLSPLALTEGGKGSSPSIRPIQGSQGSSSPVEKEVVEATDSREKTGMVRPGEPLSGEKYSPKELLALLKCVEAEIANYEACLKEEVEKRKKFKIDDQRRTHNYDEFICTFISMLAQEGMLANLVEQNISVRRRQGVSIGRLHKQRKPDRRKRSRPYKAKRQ
Summary of the method: as §1

EIF3F = EIF3F (UniProt O00303)
EIF3F, sequence (O00303 whole entry): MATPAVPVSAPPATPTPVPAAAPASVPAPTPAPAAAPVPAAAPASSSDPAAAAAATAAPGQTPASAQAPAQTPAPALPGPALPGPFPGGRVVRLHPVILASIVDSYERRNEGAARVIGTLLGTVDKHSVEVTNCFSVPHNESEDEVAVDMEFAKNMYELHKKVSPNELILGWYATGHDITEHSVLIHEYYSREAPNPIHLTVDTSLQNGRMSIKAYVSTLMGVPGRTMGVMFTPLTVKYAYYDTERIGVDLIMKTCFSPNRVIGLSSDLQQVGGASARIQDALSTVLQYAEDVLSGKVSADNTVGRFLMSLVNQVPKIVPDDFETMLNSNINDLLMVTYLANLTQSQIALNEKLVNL
Summary of the method: as §1

EIF3H = EIF3H (UniProt O15372)
EIF3H, sequence (O15372 whole entry): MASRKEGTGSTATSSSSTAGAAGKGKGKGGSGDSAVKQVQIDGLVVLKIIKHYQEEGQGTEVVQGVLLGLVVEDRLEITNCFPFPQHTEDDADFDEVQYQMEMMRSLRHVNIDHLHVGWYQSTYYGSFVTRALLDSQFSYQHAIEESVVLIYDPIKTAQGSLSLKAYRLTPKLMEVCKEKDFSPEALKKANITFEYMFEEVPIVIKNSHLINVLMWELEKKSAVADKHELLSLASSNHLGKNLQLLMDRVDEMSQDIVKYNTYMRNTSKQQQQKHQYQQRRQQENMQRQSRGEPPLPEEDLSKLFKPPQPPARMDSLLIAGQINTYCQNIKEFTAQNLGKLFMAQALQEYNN
Summary of the method: as §1

FAM105A = target: T3, FAM105A (UniProt Q9NUU6)
T3 sequence (whole entry): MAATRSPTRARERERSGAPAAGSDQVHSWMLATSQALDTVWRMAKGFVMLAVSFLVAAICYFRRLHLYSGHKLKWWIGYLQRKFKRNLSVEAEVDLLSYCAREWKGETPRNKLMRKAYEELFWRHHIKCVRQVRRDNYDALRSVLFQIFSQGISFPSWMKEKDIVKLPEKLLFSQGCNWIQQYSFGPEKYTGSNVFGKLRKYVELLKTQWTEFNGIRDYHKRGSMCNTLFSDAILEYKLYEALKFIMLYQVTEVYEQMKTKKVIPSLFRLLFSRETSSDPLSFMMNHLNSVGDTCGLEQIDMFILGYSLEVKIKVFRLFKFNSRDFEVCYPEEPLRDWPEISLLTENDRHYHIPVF
Summary of the method: as §1

OTUB1 = OTUB1 (UniProt Q96FW1)
OTUB1, sequence (Q96FW1 whole entry): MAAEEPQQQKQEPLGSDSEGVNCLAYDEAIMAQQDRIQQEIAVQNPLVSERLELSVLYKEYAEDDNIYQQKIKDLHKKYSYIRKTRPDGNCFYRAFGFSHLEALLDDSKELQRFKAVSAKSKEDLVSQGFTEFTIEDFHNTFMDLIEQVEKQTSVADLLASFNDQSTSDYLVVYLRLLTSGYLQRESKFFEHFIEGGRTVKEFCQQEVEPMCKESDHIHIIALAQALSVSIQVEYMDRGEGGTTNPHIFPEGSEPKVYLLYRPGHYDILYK
Summary of the method: as §1

OTUD4 = target: T4, OTUD4 (UniProt Q01804)
T4 sequence (whole entry): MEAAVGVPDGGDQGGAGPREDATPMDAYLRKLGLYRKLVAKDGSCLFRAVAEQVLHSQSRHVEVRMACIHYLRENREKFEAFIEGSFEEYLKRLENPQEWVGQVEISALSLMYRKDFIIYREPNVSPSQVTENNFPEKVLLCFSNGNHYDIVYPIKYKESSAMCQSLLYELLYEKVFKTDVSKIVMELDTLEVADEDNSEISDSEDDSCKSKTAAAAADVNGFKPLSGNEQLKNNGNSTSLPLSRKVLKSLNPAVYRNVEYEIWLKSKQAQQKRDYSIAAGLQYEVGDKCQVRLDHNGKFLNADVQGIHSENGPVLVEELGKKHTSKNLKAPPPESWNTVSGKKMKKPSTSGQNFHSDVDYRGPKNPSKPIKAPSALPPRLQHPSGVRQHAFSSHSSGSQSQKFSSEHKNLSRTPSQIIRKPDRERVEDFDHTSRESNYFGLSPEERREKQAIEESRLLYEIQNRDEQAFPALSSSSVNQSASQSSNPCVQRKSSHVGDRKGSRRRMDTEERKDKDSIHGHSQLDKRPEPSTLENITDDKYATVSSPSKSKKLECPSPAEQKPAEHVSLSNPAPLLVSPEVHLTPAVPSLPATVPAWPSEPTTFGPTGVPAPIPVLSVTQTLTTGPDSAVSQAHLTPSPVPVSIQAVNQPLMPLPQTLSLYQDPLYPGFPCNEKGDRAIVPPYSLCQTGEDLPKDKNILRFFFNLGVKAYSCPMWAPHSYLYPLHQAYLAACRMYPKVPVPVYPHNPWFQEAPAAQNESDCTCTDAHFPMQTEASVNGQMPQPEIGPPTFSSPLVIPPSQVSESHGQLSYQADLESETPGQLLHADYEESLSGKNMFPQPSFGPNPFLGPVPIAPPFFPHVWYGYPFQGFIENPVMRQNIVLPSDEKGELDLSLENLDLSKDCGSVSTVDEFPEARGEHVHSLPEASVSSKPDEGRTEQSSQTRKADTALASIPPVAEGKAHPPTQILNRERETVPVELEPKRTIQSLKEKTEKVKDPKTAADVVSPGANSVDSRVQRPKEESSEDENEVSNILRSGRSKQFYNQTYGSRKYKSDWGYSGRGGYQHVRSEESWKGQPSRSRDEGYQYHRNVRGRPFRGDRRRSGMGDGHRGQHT
Summary of the method: as §1

OTUD5 = target: T5, OTUD5 (UniProt Q96G74)
T5 sequence (whole entry): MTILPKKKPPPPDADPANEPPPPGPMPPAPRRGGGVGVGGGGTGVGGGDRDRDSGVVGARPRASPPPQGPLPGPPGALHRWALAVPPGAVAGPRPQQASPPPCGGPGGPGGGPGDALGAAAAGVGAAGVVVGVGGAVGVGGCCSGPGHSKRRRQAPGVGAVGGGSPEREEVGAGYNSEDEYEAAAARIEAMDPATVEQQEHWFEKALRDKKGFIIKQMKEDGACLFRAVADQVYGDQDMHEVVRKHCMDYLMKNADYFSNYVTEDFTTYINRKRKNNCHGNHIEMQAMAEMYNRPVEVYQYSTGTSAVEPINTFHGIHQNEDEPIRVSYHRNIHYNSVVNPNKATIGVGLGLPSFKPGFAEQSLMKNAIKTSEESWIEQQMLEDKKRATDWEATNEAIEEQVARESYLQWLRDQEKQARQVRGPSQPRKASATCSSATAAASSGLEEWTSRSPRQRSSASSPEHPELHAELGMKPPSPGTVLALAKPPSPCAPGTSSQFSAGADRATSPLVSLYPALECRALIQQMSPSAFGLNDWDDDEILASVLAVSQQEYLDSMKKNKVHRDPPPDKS
Summary of the method: as §1

Measured: log2 ratio of Biotin-Ahx-Ub-VS probe labelling

O=C(CCl)NC1CCC(C(F)(F)F)CC1 (centres undefined)
active: BAP1 -1.11
inactive: ALG13 0.187 | ATXN3 -0.373 | EIF3F -0.798 | EIF3H -0.225 | FAM105A -0.0674 | OTUB1 0.207 | OTUD4 -0.576 | OTUD5 -0.288

Source: the supplement of paper PMC11732987, “Enantioselective OTUD7B fragment discovery through chemoproteomics screening and high-throughput optimisation” (Communications Chemistry, 2025)
